PubChem BioAssay AID1159580 (chemical genetic matrix, 2015)
About 2,000 (36%) of roughly 5,500 compounds were called active. Inconclusive results (about 18%) are left out. No stated cut-off is given here; in the data, active means normalized growth mostly below about 0.91 (no sharp cut-off); inconclusive means no clear call, values can overlap the other calls; inactive means mostly above about 0.92. Some of the results follow.

Test: chemical genetic growth profiling, strain panel (AID 1159580);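 further: tested at 20 µM; growth read once vehicle control cultures reached saturation at 30 °C; 1 = growth at the plate median or of vehicle wells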
Settings: S. cerevisiae deletion strains, growth OD

Measured: normalized growth

CO/N=C1/CN(c2nc3c(cc2F)c(=O)c(C(=O)O)cn3C2CC2)CC1CN (centres undefined)
active: locus YLR320W, strain mms22, stronger effect = lower value 0.707 | locus YMR058W, strain fet3, stronger effect = lower value 0.816
inactive: locus YAL021C, strain ccr4, stronger effect = lower value 1 | locus YAL026C, strain drs2, stronger effect = lower value 1.02 | locus YAL030W, strain snc1, stronger effect = lower value 0.992 | locus YBL061C, strain skt5, stronger effect = lower value 0.99 | locus YBR009C, strain hhf1, stronger effect = lower value 0.953 | locus YBR023C, strain chs3, stronger effect = lower value 1.02 | locus YBR171W, strain sec66, stronger effect = lower value 1.02 | locus YBR231C, strain swc5, stronger effect = lower value 0.998 | locus YBR279W, strain paf1, stronger effect = lower value 1.02 | locus YCL011C, strain gbp2, stronger effect = lower value 1.01 | locus YCL016C, strain dcc1, stronger effect = lower value 0.973 | locus YCL069W, strain vba3, stronger effect = lower value 1.02 | locus YCR088W, strain abp1, stronger effect = lower value 1.02 | locus YDL005C, strain med2, stronger effect = lower value 1.04 | locus YDL040C, strain nat1, stronger effect = lower value 1 | locus YDR001C, strain nth1, stronger effect = lower value 1.02 | locus YDR069C, strain doa4, stronger effect = lower value 0.979 | locus YDR137W, strain rgp1, stronger effect = lower value 1.07 | locus YDR159W, strain sac3, stronger effect = lower value 0.975 | locus YDR195W, strain ref2 0.979 | locus YDR297W, strain sur2, stronger effect = lower value 1 | locus YDR334W, strain swr1, stronger effect = lower value 1.02 | locus YDR335W, strain msn5, stronger effect = lower value 1.01 | locus YDR392W, strain spt3, stronger effect = lower value 0.937 | locus YEL003W, strain gim4, stronger effect = lower value 1.03 | locus YEL037C, strain rad23, stronger effect = lower value 1.02 | locus YEL061C, strain CIN8 (second series), stronger effect = lower value 1.01 | locus YER015W, strain faa2, stronger effect = lower value 1.01 | locus YER016W, strain bim1, stronger effect = lower value 1.04 | locus YER111C, strain swi4, stronger effect = lower value 1.03 | locus YER155C, strain BEM2 (second series), stronger effect = lower value 0.977 | locus YFR010W, strain ubp6, stronger effect = lower value 0.982 | locus YGL167C, strain pmr1, stronger effect = lower value 1.01 | locus YGL173C, strain kem1, stronger effect = lower value 0.987 | locus YGL227W, strain vid30, stronger effect = lower value 1.01 | locus YGL240W, strain doc1, stronger effect = lower value 0.967 | locus YGL253W, strain hxk2, stronger effect = lower value 1.02 | locus YHR013C, strain ard1, stronger effect = lower value 1.02 | locus YHR027C, strain rpn1, stronger effect = lower value 1 | locus YHR030C, strain SLT2, stronger effect = lower value 0.983 | locus YHR079C, strain IRE1, stronger effect = lower value 0.949 | locus YHR142W, strain chs7, stronger effect = lower value 1.02 | locus YJL092W, strain hpr5, stronger effect = lower value 0.973 | locus YJL095W, strain BCK1 (second series), stronger effect = lower value 0.992 | locus YJL095W, strain BCK1, stronger effect = lower value 0.98 | locus YJL115W, strain asf1, stronger effect = lower value 0.956 | locus YJL129C, strain trk1, stronger effect = lower value 0.997 | locus YJL154C, strain vps35, stronger effect = lower value 1.02 | locus YJL164C, strain tpk1, stronger effect = lower value 0.985 | locus YJL166W, strain qcr8, stronger effect = lower value 0.998 | locus YJL187C, strain SWE1, stronger effect = lower value 0.998 | locus YJR066W, strain TOR1, stronger effect = lower value 0.949 | locus YKL160W, strain elf1, stronger effect = lower value 1.02 | locus YKR026C, strain gcn3, stronger effect = lower value 1.01 | locus YKR091W, strain srl3, stronger effect = lower value 1.01 | locus YLL001W, strain dnm1, stronger effect = lower value 0.98 | locus YLL026W, stronger effect = lower value 1.01 | locus YLL041C, strain sdh2, stronger effect = lower value 1.02 | locus YLR027C, strain aat2, stronger effect = lower value 1.01 | locus YLR113W, strain HOG1, stronger effect = lower value 0.999 | locus YLR221C, strain rsa3, stronger effect = lower value 0.98 | locus YLR258W, strain gsy2, stronger effect = lower value 1.02 | locus YLR262C, strain YPT6 (second series), stronger effect = lower value 0.978 | locus YLR342W, strain FKS1, stronger effect = lower value 0.958 | locus YLR357W, strain rsc2, stronger effect = lower value 0.981 | locus YLR370C, strain arc18, stronger effect = lower value 1.02 | locus YLR384C, strain iki3, stronger effect = lower value 1.01 | locus YML120C, strain ndi1, stronger effect = lower value 0.998 | locus YMR125W, strain sto1, stronger effect = lower value 1.02 | locus YMR129W, stronger effect = lower value 1.01 | locus YMR205C, strain PFK2, stronger effect = lower value 1.01 | locus YMR231W, strain pep5, stronger effect = lower value 1.01 | locus YNL071W, strain lat1, stronger effect = lower value 1.02 | locus YNL183C, strain NPR1, stronger effect = lower value 0.903 | locus YNL209W, strain ssb2, stronger effect = lower value 1.01 | locus YNL248C, strain rpa49, stronger effect = lower value 1.02 | locus YNL322C, strain KRE1 (second series), stronger effect = lower value 1.03 | locus YNR049C, strain mso1, stronger effect = lower value 1.01 | locus YOR001W, strain rrp6, stronger effect = lower value 1.01 | locus YOR070C, strain gyp1, stronger effect = lower value 1 | locus YOR080W, strain dia2, stronger effect = lower value 0.974 | locus YOR083W, strain WHI5, stronger effect = lower value 0.987 | locus YOR106W, strain vam3, stronger effect = lower value 0.993 | locus YOR231W, strain MKK1, stronger effect = lower value 0.989 | locus YOR265W, strain rbl2, stronger effect = lower value 1.01 | locus YOR270C, strain vph1, stronger effect = lower value 1.03 | locus YOR290C, strain snf2, stronger effect = lower value 1.03 | locus YPL051W, strain arl3, stronger effect = lower value 1 | locus YPL078C, strain atp4, stronger effect = lower value 1.04 | locus YPL106C, strain sse1, stronger effect = lower value 1.01 | locus YPL240C, strain hsp82, stronger effect = lower value 1.02 | locus YPL256C, strain CLN2, stronger effect = lower value 1
